Results on 40 compounds are retold here after PubChem BioAssay (Tox21).

Results filed as inconclusive are left out. Where a call stands in place of a potency, no number is given. The source made the active and inactive calls. Calls follow the shape of the dose curve; as a rule, active = well fitted inhibition curve with a large enough effect in the repeat runs; inconclusive = weak or mixed curves; inactive = no such curve, though single readings can be large or run the other way.
Potency is read from the fitted curve at half-maximal effect.

The assay can be described thus: qHTS assay to identify small molecule antagonists of the thyroid receptor (TR) signaling pathway (AID 743065). Also: nearly all actives have a fitted effect of over 55% in size. The settings on record: GH3.TRE-Luc, T3-stimulated luciferase inhibition, 23.5 h; series mostly up to 70.3 µM. The text has this: U.S. Tox21 Program National Center for Advancing Translational Sciences [NCATS] NIH Chemical Genomics Center [NCGC] U.S. Environmental Protection Agency [EPA] National Institutes of Environmental Health Sciences [NIEHS] National Toxicology Program [NTP] U.S. Food and Drug Administration [FDA] Tox21 Assay Overview: Thyroid receptor (TR), a nuclear hormone receptor, plays an important role in development, proliferation, differentiation, metabolism, brain function, and cardiovascular system. […] To profile the Tox21 10K compound library in TR signaling, a cell-based GH3-TRE-Luc assay (GH3.TRE-Luc cell line, developed by the laboratory of Dr. Albertinka J. Murk, Wageningen University) was used to measure the inhibition of TR. GH3 (rat pituitary tumor) cells stably expressing a TR activity sensor consisting of two TR response elements and a luciferase reporter gene.
Tox21 Assay Protocol Summary: GH3.TRE-Luc cells were dispensed at 1500 cells/4 uL/well into 1536-well white solid bottom plates using a Multidrop Combi dispenser (Thermo Fisher Scientific Inc., Waltham, MA). After the assay plates were incubated at 37 C for 4 hours, 23 nL of library compound or DMSO controls was transferred to the assay plates by a pintool station (Kalypsys, San Diego, CA), followed by addition of 1 ul of T3 (1 nM, final concentration in the wells) to stimulate TR transactivation. The assay plates were incubated at 37 C for 23.5 h, and then 1 uL of CellTiter-Fluor reagent (Promega, Madision, WI) of measuring cytotoxicity was added to each well using a Bioraptr Flying Reagent Dispenser (FRD) workstation (Beckman Coulter, Indianapolis, IN, USA). The plates were incubated at 37 C and 5% CO2 for additional 30 min, and fluorescence intensity was measured by a ViewLux plate reader (PerkinElmer, Shelton, CT). For measuring luciferase reporter gene activity, 4 uL of ONE-Glo Luciferase Assay reagent (Promega) was added to each well using a Bioraptr FRD (Beckman Coulter), followed by 30 min incubation at room temperature. The luminescence intensity of plates was recorded by a ViewLux plate reader (PerkinElmer, Shelton, CT).
(Quantitative high-throughput screening tests each substance at several concentrations.)
Regarding `Cc1c(Cn2ccnc2)c2ccccc2n1CCC(=O)O`, the Potency result is “inactive”.

For the compound `CC1(C)CCC(C)(C)c2cc(NC(=O)c3ccc(C(=O)O)cc3)ccc21`, the Potency is 21.1 µM (active).

For `CC[C@H](C)[C@@H](C(=O)O)n1sc2ccccc2c1=O`, the Potency entry was “inactive”.

As for `CC(C)c1ccccc1C(C)C`, the Potency was 61.2 µM (active).

Take `S=C(S)NCCNC(=S)S`: the Potency result is “inactive”.

Regarding `O=C(NS(=O)(=O)/C=C/c1cccs1)c1ccc(F)cc1Br`, the Potency entry is “inactive”.

Regarding `C[C@H](CCC(=O)O)[C@H]1CC[C@H]2[C@@H]3[C@H](O)C[C@@H]4C[C@H](O)CC[C@]4(C)[C@H]3CC[C@]12C`, the Potency entry is “inactive”.

As for `C=C(C)C(=O)OC(C)C`, the Potency entry was “inactive”.

In the case of `C=CC(=O)OCC(C)OCC(C)OCC(C)OC(=O)C=C` (stereo not given), the Potency was 24.3 µM (active).

For `Oc1ccc(O)c2c(O)cccc12`, the Potency result was “inactive”.

On to `CC(=O)CC(=O)c1ccccc1`, for which the Potency result was “inactive”.

Turning to `CN(C)CC/C=C1\c2ccccc2COc2ccccc21`, the Potency was 23.7 µM (active).

As to `SC1CCCC1`, the Potency result was “inactive”.

On to `CC(=O)Nc1ccc(/C=N/NC(N)=S)cc1`, for which the Potency entry was “inactive”.

Take `CC(C)CC=O`: the Potency result was “inactive”.

Consider `CCCCCc1ccc(N)cc1`, for which the Potency result was “inactive”.

Consider `Oc1ccc(C(O)CNCCCCCCNCC(O)c2ccc(O)c(O)c2)cc1O` (stereo not given), for which the Potency was 29.8 µM (active).

`Cc1ccc(C(=O)C(C)CN2CCCCC2)cc1` (stereo not given): the Potency entry was “inactive”.

On to `Cc1ccc(C)o1`, for which the Potency result is “inactive”.

For `CC1(C)[C@H]2CC[C@]1(C)[C@H](O)C2`, the Potency result is “inactive”.

Turning to `O=C(O)/C=C/c1cnc[nH]1`, the Potency entry was “inactive”.

`CCc1nn(C2CCCCC2)c2cc(C3(C#N)CCC(C(=O)O)CC3)ccc12` (stereo not given): the Potency was 61.1 µM (active).

Consider `C1=Cc2ccccc2C1`, for which the Potency result is “inactive”.

As for `CC[C@H](C)[C@H](N)C(=O)O`, the Potency entry was “inactive”.

Take `COC(Cc1ccccc1)OC`: the Potency entry was “inactive”.

On to `FC(F)(F)C(F)(F)C(F)(F)C(F)(F)C(F)(F)C(F)(F)CCI`, for which the Potency result was “inactive”.

In the case of `CN1CCC(=C2c3ccccc3CCc3sccc32)CC1`, the Potency is 26.6 µM (active).

On to `O=C(O)C(c1ccc(Cl)cc1)c1ccc(Cl)cc1`, for which the Potency result is “inactive”.

On to `O=C(c1ccc(O)cc1)c1ccc(O)cc1`, for which the Potency result is “inactive”.

For the compound `CC(C)CCCCCCOC(=O)c1ccc(C(=O)OCCCCCCC(C)C)c(C(=O)OCCCCCCC(C)C)c1`, the Potency result was “inactive”.

As to `N[C@H]1C(O)O[C@H](CO)[C@H](O)[C@@H]1O` (stereo not given in full), the Potency result was “inactive”.

For the compound `COc1ccc(C(C)=O)cc1`, the Potency result is “inactive”.

In the case of `CCOc1cc(OCC)c(C(=O)CCC(=O)O)cc1OCC`, the Potency entry is “inactive”.

Take `NC(N)=NN=C(/C=C/c1ccc([N+](=O)[O-])o1)/C=C/c1ccc([N+](=O)[O-])o1`: the Potency is 1.5 µM (active).

For `O=C(Nc1ccccc1)OCC(CN1CCCCC1)OC(=O)Nc1ccccc1` (stereo not given), the Potency is 10.1 µM (active).

For `CC(C)c1ccc2c(C(C)C)cc(C(C)C)c(S(=O)(=O)O)c2c1`, the Potency is 63.2 µM (active).

Consider `O=C(Cl)c1c(Cl)cccc1Cl`, for which the Potency result is “inactive”.

Regarding `Nc1nc(CC(=O)O)cs1`, the Potency entry was “inactive”.

In the case of `Oc1ccc(Sc2ccc(O)cc2)cc1`, the Potency was 51 µM (active).

As for `Nc1cnn([C@@H]2O[C@H](CO)[C@@H](O)[C@H]2O)c(=O)n1`, the Potency result was “inactive”.
